# Assay outcomes as filed in PubChem.
# aSyn 5UTR inh: MLPCN primary screen, SNCA 5' untranslated region. AID 1813, 2009. hit rate 0.82% among 300,000. inhibition, % (tested at 7.5 µM). alpha-synuclein 5'UTR reporter, inhibitor activity; in the data active means inhibition above about 60%;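 further: H4 neuroglioblastoma cells stably carrying SNCA 5'UTR luciferase fusion; 0% = DMSO wells and 100% = positive control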
# IEC-6 tox: cytotoxicity in IEC-6 intestinal epithelial cells, primary screen, cytotoxicity control for KLF5 inhibitor project, cell-based, luminescence; hit rate 0.78% among 290,000; IEC-6 cytotoxicity, luminescence viability; AID 1825, 2009; inhibition, % at 5 µM; in the data active means inhibition above about 22%;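 further: 0% = plate median of test compound wells and 100% = cytotoxic reference compound wells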
# KLF5 inhibitor: KLF5 expression inhibitors, primary screen, DLD-1 cells, luminescence. inhibition, % at 5 µM. DLD-1 KLF5 promoter-luciferase reporter. AID 1700, 2009. hit rate 0.23% among 290,000;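 active means inhibition above a per-plate limit of that plate's mean compound inhibition plus 3 SD, cut at about 60% in these data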;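 further: 0% = DMSO wells and 100% = LY294002 at 200 µM; higher means less KLF5 promoter-driven luciferase light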
# Ba/F3 V617F tox: reduced viability of JAK2V617F-dependent Ba/F3 cells, primary screen, JAK2V617F inhibitor project, cell-based, Ba/F3 EpoR-JAK2V617F, luminescence; inhibition, % at 5.6 µM; ATP luminescence; hit rate 1.1% among 220,000;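 active means inhibition above the campaign mean plus 3 SD over all tested compounds, cut at about 24% in these data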;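 further: cytokine-independent growth of Ba/F3 cells driven by EpoR plus mutant JAK2; 0% = DMSO-treated cells and 100% = JAK inhibitor I control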
# BaF3 parental: parental Ba/F3 cell viability inhibition, counter-screen for JAK2V617F inhibitor project, murine pro-B, CellTiter-Glo luminescence; CellTiter-Glo ATP luminescence; hit rate 1.1% among 220,000; inhibition, % at 5.6 µM;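 active means inhibition above a per-campaign cutoff, the mean inhibition of all tested compounds plus 3 SD, cut at about 27% in these data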;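 further: 0% = DMSO wells and 100% = JAK Inhibitor I control wells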
# APP transl inh: inhibitors of APP translation via 5'UTR reporter, primary screen, APP 5'UTR luciferase, SH-SY5Y cells; inhibition, % at 2 µM; SH-SY5Y APP 5'UTR-luciferase reporter, luminescence; hit rate 0.82% among 190,000;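 active means inhibition above a set limit, derived from the sample mean plus 3 SD, cut at about 45% in these data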
# * = called active by the depositor; nt = no result shown. The list is not random: actives were taken first. Their share in the collection is about 2.1%.
SMILES,aSyn 5UTR inh,IEC-6 tox,KLF5 inhibitor,Ba/F3 V617F tox,BaF3 parental,APP transl inh
CS(=O)(=O)C1=NSC2=NC(=O)/C(=C\c3ccc(OC(=O)c4ccco4)c(Br)c3)C(=N)N21,17,-3,5,nt,nt,nt
COc1ccc(C2=C(C=O)Cc3ccccc3O2)cc1,98*,nt,nt,nt,nt,nt
CCN(CC(=O)NCc1cccs1)C(=O)c1cc(S(=O)(=O)NCc2ccccc2)ccc1C,8,nt,nt,nt,nt,nt
N#CCCn1cc(C(=O)O)c(-c2ccc3ccccc3c2)n1,-5,5,4,nt,nt,nt
O=C(Nc1ccccc1N1CCCCC1)c1ccc(-c2ccc(Cl)cc2)o1,99*,-1,0,-2,-2,84*
CCc1ccc(NC(=O)C(C)n2nc(C)c([N+](=O)[O-])c2C)cc1 (stereo unspecified),29,3,-42,2,7,18
Cc1ccsc1/C=C(\C#N)C(=O)NC1CCS(=O)(=O)C1 (stereo unspecified),8,7,-40,-7,3,-4
COc1ccc(Nc2nc3cc(C)ccc3cc2C#N)c(OC)c1,10,-3,0,-3,3,92*
COC(=O)C1=C(N)Oc2cc(N(C)C)ccc2C1c1ccccc1OC (stereo unspecified),83*,3,-6,-4,5,66*
COc1ccc(N(C(=O)CCl)C(C(=O)NCCc2ccccc2)c2cccs2)cc1 (stereo unspecified),-16,41*,6,102*,30*,16
COC(=O)CSC1=C(C#N)C(c2ccc(C)o2)CC(=O)N1 (stereo unspecified),-38,6,4,7,43*,-8
CCOC(=O)c1cnc(-n2nc(C)cc2C)nc1NCc1ccccc1,27,8,-16,1,1,7
O=C(Cn1cnc2ccccc21)Nc1ccc(SC(F)F)cc1,-10,10,-55,36*,50*,15
C/C(CC(C)(C)C1CCCCC1)=N\NC(N)=S,-76,8,19,80*,73*,-3
COc1cc(/C=C/c2nnc3c4ccccc4ncn23)cc(OC)c1OC,-80,21,22,28*,43*,-2
Cc1ccc(NC(=O)CSc2nnc(C(F)(F)F)n2C)cc1[N+](=O)[O-],8,7,4,-2,0,-14
Cc1cc(C)c2nc(C)cc(N/N=C/c3ccc(O)cc3)c2c1,112*,22,-36,nt,nt,nt
Cc1oc2ccc(OS(C)(=O)=O)cc2c1C(=O)OC(C)C,23,-12,-12,42*,85*,-25
CCn1cc(CN2CCCC(C(=O)Nc3ccc(-c4cscn4)cc3)C2)c(C)n1 (stereo unspecified),-7,-3,-24,nt,nt,nt
Cc1cc(C)cc(NC(=S)N2CCC(NC(=O)c3ccccc3C)CC2)c1,-14,2,-4,-2,6,-6
COc1cc2ccccc2cc1C(=O)Nc1sc2c(c1C(N)=O)CCN(C(C)C)C2,102*,15,-11,nt,nt,nt
O=C(Nc1cc2ccccc2oc1=O)c1ccccc1,74*,-2,-128,2,3,-131
C[n+]1ccc(/C=C/c2ccc(Br)cc2)cc1,-40,-2,-18,79*,83*,-8
COc1ccc(-c2nnc3sc(C4CCCCC4)nn23)cc1OC,65*,-7,-16,-2,3,-20
CCOc1ccc(-c2cc(CCCC(=O)Nc3cc(OC)ccc3OC)no2)cc1,83*,4,-12,-5,-2,34
SMILES,aSyn 5UTR inh,IEC-6 tox,KLF5 inhibitor,Ba/F3 V617F tox,BaF3 parental,APP transl inh
O=C(NCCc1c[nH]c2ccccc12)C(=O)Nc1cc2c3c(c1)CC(=O)N3CCC2,16,nt,nt,nt,nt,nt
Cc1ccc(-n2c(CCC(=O)O)ccc2-c2cccs2)cc1C,2,-2,5,0,55*,-18
Cc1ccc(NC(=O)c2cc(N3C(=O)C=CC3=O)ccc2Cl)cc1C,-17,-4,-47,-1,5,45*
COc1ccc(OC)c(/C=N\NC(=O)c2ccc(-c3ccccc3)cc2)c1,nt,5,-18,nt,nt,nt
O=C(c1ccc2c(c1)OCO2)N1CCCc2ccccc21,-4,7,6,7,8,-26
CCOC(=O)c1ccc(NC(=O)C(=O)NCc2ccco2)cc1,-82,-6,-46,-2,4,-21
COc1ccc(NC(=O)c2c3c(nc4ccccc24)CCC3)cc1S(=O)(=O)N1CCOCC1,26,-2,2,1,1,-8
CCc1ccccc1N(CC(=O)N1CCCCCC1)S(C)(=O)=O,-3,2,-45,nt,nt,nt
Cc1ccc[n+](CC(=O)/C=C2\N(C)c3ccccc3C2(C)C)c1,-6,6,6,51*,54*,15
CCCC(=O)Nc1ccc(C(=O)N/N=C/c2ccc([N+](=O)[O-])o2)cc1,111*,1,-18,2,4,96*
Nc1[nH]n2c(=O)cc(-c3ccccc3)nc2c1N=Nc1ccccc1,68*,-3,-10,-5,2,1
CN1/C(=C\C(=O)CSc2ncn[nH]2)C(C)(C)c2ccccc21,10,5,7,8,15,-7
Cc1ccccc1OCc1occc1C(=O)Nc1cccc(-n2cnnn2)c1,-91,11,-12,nt,nt,nt
CSC1=C(C#N)C(c2ccc(Cl)cc2)C2=C(CC(C)(C)CC2=O)N1 (stereo unspecified),71*,nt,nt,nt,nt,nt
FC(F)(F)c1nc2ccccc2n2c(-c3ccc(Cl)cc3)nnc12,108*,0,-12,1,0,-1
COc1cc(C(=O)N(c2ccc(C)c(C)c2)C2C=CS(=O)(=O)C2)cc(OC)c1OC (stereo unspecified),21,3,-33,-1,-1,-20
CC(C)C(=O)NC(c1ccc(Cl)cc1Cl)c1ccc2cccnc2c1O (stereo unspecified),92*,13,79*,nt,nt,nt
CC1(C)CC(N2CCN(Cc3ccccc3)CC2)=CC(=[N+]2CCCCC2)C1,-13,4,10,80*,71*,nt
NC(=O)c1sc2nc3c(c(-c4ccc(Cl)cc4)c2c1N)CCCC3,66*,1,2,0,4,nt
Cc1nc2ccc(NC(=O)c3cc(S(=O)(=O)N(C)c4ccccc4)ccc3Cl)cc2s1,-9,4,-30,43*,49*,11
CCOCCCNC(=O)c1cc(Cl)c(NC(=O)C2=C(C)OCCS2)cc1OC,-21,4,4,nt,nt,nt
CCOc1ccccc1NC(=O)c1cc(S(=O)(=O)NCc2ccco2)ccc1F,-2,3,-25,nt,nt,nt
C=CC[n+]1ccc(/C=C2\C=Cc3cc(C)ccc3N2CC)c2ccccc21,nt,39*,4,100*,85*,27
Cc1ccc(C(=O)Nc2ncc(Cc3ccc(F)cc3)s2)o1,-107,45*,-107,80*,71*,-134
Cc1ccc(C(=O)NCC(c2ccco2)N2CCc3ccccc32)cc1 (stereo unspecified),-5,nt,nt,nt,nt,nt
Clc1ccc2nc(-c3ccccn3)c(Nc3ccc4c(c3)OCO4)n2c1,-47,0,-4,0,5,46*
